Data reported in paper PMC4336329 (PLoS ONE, 2015).
The whole screen tested about 310,000 compounds, of which about 14,000 (4.5%) showed an effect of 50% or more. Effects have a minus sign here. The entries come from a sample that favours strong results as a whole.
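Further: peak tail current of the secondary pulse compared with the same well before compound.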

These compounds were tested against human ether-à-go-go-related gene (hERG) potassium channel (human, UniProt Q12809) (assay: primary screen, population patch clamp on CHO cells stably expressing hERG; higher = less effect of the substance).
human ether-à-go-go-related gene (hERG) potassium channel, sequence (Q12809 whole entry, looked up): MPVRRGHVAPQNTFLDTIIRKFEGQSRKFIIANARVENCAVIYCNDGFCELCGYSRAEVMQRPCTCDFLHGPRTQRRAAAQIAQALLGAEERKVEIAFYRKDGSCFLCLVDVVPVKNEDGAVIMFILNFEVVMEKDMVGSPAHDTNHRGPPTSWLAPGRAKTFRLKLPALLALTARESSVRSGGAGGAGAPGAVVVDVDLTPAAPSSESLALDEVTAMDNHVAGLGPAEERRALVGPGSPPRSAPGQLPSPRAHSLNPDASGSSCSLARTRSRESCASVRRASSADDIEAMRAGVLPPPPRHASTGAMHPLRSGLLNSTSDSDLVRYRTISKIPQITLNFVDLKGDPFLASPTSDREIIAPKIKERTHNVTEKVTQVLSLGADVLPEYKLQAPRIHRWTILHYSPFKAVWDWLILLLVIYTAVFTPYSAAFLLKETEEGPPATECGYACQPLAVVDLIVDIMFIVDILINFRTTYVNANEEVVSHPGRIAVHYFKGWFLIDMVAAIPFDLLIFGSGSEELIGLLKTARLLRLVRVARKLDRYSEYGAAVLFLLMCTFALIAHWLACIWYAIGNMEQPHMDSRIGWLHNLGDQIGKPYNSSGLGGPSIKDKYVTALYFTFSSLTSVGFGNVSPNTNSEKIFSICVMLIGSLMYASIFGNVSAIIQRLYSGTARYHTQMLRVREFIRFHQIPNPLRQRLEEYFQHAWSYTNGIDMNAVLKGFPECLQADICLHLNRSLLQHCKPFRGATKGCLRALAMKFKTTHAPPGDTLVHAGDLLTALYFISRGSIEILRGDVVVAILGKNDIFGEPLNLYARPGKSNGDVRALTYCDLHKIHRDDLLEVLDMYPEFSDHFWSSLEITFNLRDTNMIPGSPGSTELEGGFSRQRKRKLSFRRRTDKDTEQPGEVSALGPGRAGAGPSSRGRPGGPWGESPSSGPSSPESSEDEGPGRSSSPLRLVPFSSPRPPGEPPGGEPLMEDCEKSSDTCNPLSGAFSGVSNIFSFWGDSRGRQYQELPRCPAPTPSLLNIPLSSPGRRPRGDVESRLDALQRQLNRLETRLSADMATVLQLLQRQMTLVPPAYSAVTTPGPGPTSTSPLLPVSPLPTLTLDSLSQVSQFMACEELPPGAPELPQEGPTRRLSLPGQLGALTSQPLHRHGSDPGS
With `CCOc1ccc2ccccc2c1CNCCc1ccc(S(N)(=O)=O)cc1.Cl` the “hERG current change (%, negative = inhibition) at 10uM” value was -73.1%. `O=C(Nc1ccc(F)c(Cl)c1)c1ccc2c(=O)n3c(nc2c1)CCCCC3` was tested, and the “hERG current change (%, negative = inhibition) at 10uM” value was -36.6%. With `Cc1ccccc1OC1C(=O)N(CC2CCCO2)C1c1ccc2c(c1)OCO2` (stereo not shown) the “hERG current change (%, negative = inhibition) at 10uM” value was -55.8%. `CNc1oc(-c2ccc(Cl)cc2)nc1C#N` was tested, and the “hERG current change (%, negative = inhibition) at 10uM” value was -4.17%. `O=C(NCc1n[nH]c(=O)c2ccccc12)C1CC(=O)N(c2ccccc2)C1` (stereo not shown) was tested, and the “hERG current change (%, negative = inhibition) at 10uM” value was -1.81%. With `Cc1nn(-c2ccc(F)cc2)c(Cl)c1C(=O)OC(C)C(=O)N(C)C1CCCCC1` (stereo not shown) the “hERG current change (%, negative = inhibition) at 10uM” value was -59%. In the case of `O=S(=O)(c1ccccc1)N1CCN=C1SCc1cccnc1`, the “hERG current change (%, negative = inhibition) at 10uM” value is reported as -12.1%. For `CC(=O)c1ccc(N2CCN(C(=O)Cc3cccs3)CC2)cc1`, the “hERG current change (%, negative = inhibition) at 10uM” value was -33.3%. With `OC(COc1ccccc1)Cn1cc(Br)cn1` (stereo not shown) the “hERG current change (%, negative = inhibition) at 10uM” value was 0.0411%. In the case of `Cc1ccc(-n2cc(CNCCN3CCOC3=O)c(-c3cccc(C)c3)n2)cc1`, the “hERG current change (%, negative = inhibition) at 10uM” value is reported as -69.1%. `C[C@@]12CCC=C[C@H]1[C@H](c1ccc(C(F)(F)F)cc1)N(Cc1ccccc1)C2=O` was tested, and the “hERG current change (%, negative = inhibition) at 10uM” value was 12.2%. With `C=C(C)C(=O)Nc1cccc(C2=NOC3(C2)C[C@@H](C(N)=O)N(C(=O)c2cc([N+](=O)[O-])cc([N+](=O)[O-])c2C)C3)c1` (stereo partly shown) the “hERG current change (%, negative = inhibition) at 10uM” value was 1.96%. For `Cc1ccc(SCc2nc(N)nc(Nc3ccccc3C)n2)cc1C`, the “hERG current change (%, negative = inhibition) at 10uM” value was 1.31%. In the case of `COc1ccc(CCN=C2SCC(=O)N2C)cc1OC`, the “hERG current change (%, negative = inhibition) at 10uM” value is reported as -4.8%. With `CC(C)COc1ccc(C(=O)OCCN2CCOCC2)c(O)c1.Cl` the “hERG current change (%, negative = inhibition) at 10uM” value was -25.2%. In the case of `O=C(c1cccn2c(=O)c3cc(Br)ccc3nc12)N1CCC2(CC1)OCCO2`, the “hERG current change (%, negative = inhibition) at 10uM” value is reported as -37%. For `CCOC(=O)c1ccc2[nH]c3c(c2c1)CCCC3`, the “hERG current change (%, negative = inhibition) at 10uM” value was -19.2%. `COC(=O)c1ccc(CC(=O)c2c(C)cc(O)cc2O)o1` was tested, and the “hERG current change (%, negative = inhibition) at 10uM” value was 0.801%. For `CCCc1[nH]n(-c2ccc([N+](=O)[O-])cc2)c(=O)c1C(C)=NCc1ccncc1`, the “hERG current change (%, negative = inhibition) at 10uM” value was -52.4%. With `Cc1ccc(NC(=O)Nc2ccc([N+](=O)[O-])cc2)nc1` the “hERG current change (%, negative = inhibition) at 10uM” value was 9.85%. In the case of `Cc1ccccc1C(=O)NC1CCN(CC(=O)Nc2ccccc2Cl)CC1`, the “hERG current change (%, negative = inhibition) at 10uM” value is reported as -14.4%. For `CCN1CCN(C(=O)c2nn(-c3ccccc3)c(=O)c3ccccc23)CC1`, the “hERG current change (%, negative = inhibition) at 10uM” value was -2.92%. For `Cc1ccc(C(=O)Nc2cccc(C(F)(F)F)c2)cc1NC(=O)c1ccno1`, the “hERG current change (%, negative = inhibition) at 10uM” value was -67%. For `CCCCNCCOCCOc1ccc(Cl)cc1Br.O=C(O)C(=O)O`, the “hERG current change (%, negative = inhibition) at 10uM” value was -57.9%. With `CC(C)C(=O)NCCc1nc2ccccc2n1CCCOc1ccc(Cl)cc1` the “hERG current change (%, negative = inhibition) at 10uM” value was -41.7%. For `O/N=C/c1ccc(OCc2ccccc2F)c(Cl)c1`, the “hERG current change (%, negative = inhibition) at 10uM” value was 2.95%. For `O=C(Cn1c[n+](CC(=O)c2ccc([N+](=O)[O-])cc2)cn1)c1ccc([N+](=O)[O-])cc1.[Br-]`, the “hERG current change (%, negative = inhibition) at 10uM” value was 21.3%. For `CCOc1ccc(NC(=O)c2cccc3c2C(=O)N(Cc2cccnc2)C3)cc1`, the “hERG current change (%, negative = inhibition) at 10uM” value was -22%. `COC(=O)/C(=C\Nc1ccccc1)NC(=O)c1ccc(Cl)cc1Cl` was tested, and the “hERG current change (%, negative = inhibition) at 10uM” value was -17.2%. With `CN(Cc1c(F)cccc1Cl)S(=O)(=O)c1cccs1` the “hERG current change (%, negative = inhibition) at 10uM” value was -19.8%. In the case of `CN(C)C(=S)Nc1cccc(C(F)(F)F)c1`, the “hERG current change (%, negative = inhibition) at 10uM” value is reported as 5.67%. `Cc1ccc(NC(=O)C2CCCN(S(=O)(=O)c3c(C)noc3/C=C/N(C)C)C2)cc1F` (stereo not shown) was tested, and the “hERG current change (%, negative = inhibition) at 10uM” value was -1.44%. `CCCC1S/C(=N/N=C/c2ccc(C)cc2)N(Cc2ccc(OC)cc2)C1=O` (stereo not shown) was tested, and the “hERG current change (%, negative = inhibition) at 10uM” value was 9.81%. For `Cc1ccccc1NC(=O)c1csc2c1CCCC2`, the “hERG current change (%, negative = inhibition) at 10uM” value was -20.9%. In the case of `COCCn1c(SCC(=O)Nc2sc(C)c(C)c2C#N)nnc1-c1ccc(OC)cc1`, the “hERG current change (%, negative = inhibition) at 10uM” value is reported as -52.1%. `CCn1c(COc2ccc(=O)n(-c3ccccc3)n2)nnc1SCc1ccc(OC)cc1` was tested, and the “hERG current change (%, negative = inhibition) at 10uM” value was -67.7%. With `Cc1ccc(C(c2nnnn2CS(=O)(=O)c2ccc(C)cc2)N2CCC(C(N)=O)CC2)cc1` (stereo not shown) the “hERG current change (%, negative = inhibition) at 10uM” value was -55.1%. With `COc1cc(/C=C/C(=O)OCC(=O)NCc2ccco2)ccc1OC(F)F` the “hERG current change (%, negative = inhibition) at 10uM” value was 6.87%. In the case of `CC(C)NC(=O)Cn1nnc(-c2ccc(Cl)cc2)n1`, the “hERG current change (%, negative = inhibition) at 10uM” value is reported as 4.9%. `O=C(CCC1CC(=O)Nc2ccccc21)NCc1ccc(F)cc1` (stereo not shown) was tested, and the “hERG current change (%, negative = inhibition) at 10uM” value was -17.6%. With `CCN(CC(=O)Nc1ccc2c(c1)OCCO2)C(=O)/C=C/c1cccc(Br)c1` the “hERG current change (%, negative = inhibition) at 10uM” value was -28.7%. With `Cc1cccnc1NCC(O)COc1ccccc1` (stereo not shown) the “hERG current change (%, negative = inhibition) at 10uM” value was -37.5%. `CSCC(=O)NC1CCCc2c1cnn2-c1cc(F)cc(F)c1` (stereo not shown) was tested, and the “hERG current change (%, negative = inhibition) at 10uM” value was -12.6%. With `C=CCOC(=O)C1=C[C@H](c2cn(C(C)=O)c3ccccc23)C[C@H](OCCCCO)O1` the “hERG current change (%, negative = inhibition) at 10uM” value was -38.7%. `CCCn1c2ccccc2c2cnn(CC(=O)N3CCN(C4CCCCC4)CC3)c(=O)c21` was tested, and the “hERG current change (%, negative = inhibition) at 10uM” value was -72.6%. `O=C(COC(=O)c1cc(S(=O)(=O)N2CCOCC2)ccc1F)Nc1ccc(Cl)cn1` was tested, and the “hERG current change (%, negative = inhibition) at 10uM” value was -37.4%. `COc1ccc(C2(C(=O)NCCCN(C)C)CCOCC2)cc1` was tested, and the “hERG current change (%, negative = inhibition) at 10uM” value was 7.45%. `CCN(CC)CCn1c(N)nc2ccccc21.Cl` was tested, and the “hERG current change (%, negative = inhibition) at 10uM” value was 15.4%. `COc1cc(NC(=O)COC(=O)Cc2ccc(-c3ccccc3)cc2)cc(OC)c1` was tested, and the “hERG current change (%, negative = inhibition) at 10uM” value was 3.6%. With `O=C1CS/C(=N/N=C/c2ccccc2)N1c1ccc(O)cc1` the “hERG current change (%, negative = inhibition) at 10uM” value was 17.6%. With `COc1ccc(S(=O)(=O)N2CCN(CC(=O)Nc3cccc(OC)c3)CC2)cc1` the “hERG current change (%, negative = inhibition) at 10uM” value was -31.4%. `O=C(O)c1ccccc1-c1ccccc1C(=O)Nc1ccccc1-c1ccccc1` was tested, and the “hERG current change (%, negative = inhibition) at 10uM” value was 19.8%. In the case of `OCCCc1nc2ccccc2n1CCOc1ccccc1`, the “hERG current change (%, negative = inhibition) at 10uM” value is reported as -5.7%. For `O=C(CN1CCOCC1)Nc1ccc(Cl)cc1`, the “hERG current change (%, negative = inhibition) at 10uM” value was -1.12%. For `COc1ccc(S(=O)(=O)NCC(c2ccc3c(c2)OCO3)N2CCOCC2)cc1` (stereo not shown), the “hERG current change (%, negative = inhibition) at 10uM” value was -6.41%. With `COc1ccc(NC(=O)c2sccc2OS(=O)(=O)N(C)C)cc1` the “hERG current change (%, negative = inhibition) at 10uM” value was 11.2%. In the case of `Cc1ccn2cc(-c3cnoc3C)nc2c1`, the “hERG current change (%, negative = inhibition) at 10uM” value is reported as 6.49%. With `N=c1c(-c2nc3ccccc3[nH]2)cc(C(=O)c2cccs2)nn1-c1ccc(Cl)cc1` the “hERG current change (%, negative = inhibition) at 10uM” value was 8.51%. For `O=C(c1cc(COc2c(F)cccc2F)on1)N1CCN(C2CCCCC2)CC1`, the “hERG current change (%, negative = inhibition) at 10uM” value was -52%. With `O=C(NCc1ccccc1Cl)c1cccc(NC2=NC3CS(=O)(=O)CC3S2)c1` (stereo not shown) the “hERG current change (%, negative = inhibition) at 10uM” value was 13.1%. In the case of `CN1CCN(C(=O)/C(C#N)=C/c2ccc(F)cc2)CC1.Cl`, the “hERG current change (%, negative = inhibition) at 10uM” value is reported as 6.63%. With `Cc1cc(C)nc(SCc2nc3ncccn3c2Br)n1` the “hERG current change (%, negative = inhibition) at 10uM” value was -2.09%. In the case of `COc1ccc(C[C@H]2CN3C(=NC[C@@H]3Cc3ccccc3)N2CCNC(=O)c2ccc(C)c(Br)c2)cc1`, the “hERG current change (%, negative = inhibition) at 10uM” value is reported as -74%. With `O=C(c1ccc2c(c1)OCO2)N1CCN(c2ccc(C(F)(F)F)cn2)CC1` the “hERG current change (%, negative = inhibition) at 10uM” value was -55.6%.
